# Assay results as given in PubChem BioAssay (EPA / NIEHS).
# Values joined by “and” are separate entries in the source; they are usually repeats but may differ in a detail not shown here. Identical values can stand only once. Results filed as inconclusive are left out. More than one record can exist for a structure, and the calls need not agree. Active and inactive are the calls of the source. How the source made its calls: active means hit-call score of the fitted dose curve at least 0.9, where 1 is the maximum; inconclusive means response in the unintended direction; inactive means score below 0.9.
# Assays:
# [1] = biological target: Tyrosine-protein phosphatase non-receptor type 13 (Homo sapiens) (UniProt Q12923); assay: NVS_ENZ_hPTPN13: NovaScreen (NVS) Enzymatic Assay for human Protein Tyrosine Phosphatase Non-receptor Type 13 (PTPN13) (AID 2283205)
# Sequence of Tyrosine-protein phosphatase non-receptor type 13 (Homo sapiens) (Q12923 whole entry, looked up): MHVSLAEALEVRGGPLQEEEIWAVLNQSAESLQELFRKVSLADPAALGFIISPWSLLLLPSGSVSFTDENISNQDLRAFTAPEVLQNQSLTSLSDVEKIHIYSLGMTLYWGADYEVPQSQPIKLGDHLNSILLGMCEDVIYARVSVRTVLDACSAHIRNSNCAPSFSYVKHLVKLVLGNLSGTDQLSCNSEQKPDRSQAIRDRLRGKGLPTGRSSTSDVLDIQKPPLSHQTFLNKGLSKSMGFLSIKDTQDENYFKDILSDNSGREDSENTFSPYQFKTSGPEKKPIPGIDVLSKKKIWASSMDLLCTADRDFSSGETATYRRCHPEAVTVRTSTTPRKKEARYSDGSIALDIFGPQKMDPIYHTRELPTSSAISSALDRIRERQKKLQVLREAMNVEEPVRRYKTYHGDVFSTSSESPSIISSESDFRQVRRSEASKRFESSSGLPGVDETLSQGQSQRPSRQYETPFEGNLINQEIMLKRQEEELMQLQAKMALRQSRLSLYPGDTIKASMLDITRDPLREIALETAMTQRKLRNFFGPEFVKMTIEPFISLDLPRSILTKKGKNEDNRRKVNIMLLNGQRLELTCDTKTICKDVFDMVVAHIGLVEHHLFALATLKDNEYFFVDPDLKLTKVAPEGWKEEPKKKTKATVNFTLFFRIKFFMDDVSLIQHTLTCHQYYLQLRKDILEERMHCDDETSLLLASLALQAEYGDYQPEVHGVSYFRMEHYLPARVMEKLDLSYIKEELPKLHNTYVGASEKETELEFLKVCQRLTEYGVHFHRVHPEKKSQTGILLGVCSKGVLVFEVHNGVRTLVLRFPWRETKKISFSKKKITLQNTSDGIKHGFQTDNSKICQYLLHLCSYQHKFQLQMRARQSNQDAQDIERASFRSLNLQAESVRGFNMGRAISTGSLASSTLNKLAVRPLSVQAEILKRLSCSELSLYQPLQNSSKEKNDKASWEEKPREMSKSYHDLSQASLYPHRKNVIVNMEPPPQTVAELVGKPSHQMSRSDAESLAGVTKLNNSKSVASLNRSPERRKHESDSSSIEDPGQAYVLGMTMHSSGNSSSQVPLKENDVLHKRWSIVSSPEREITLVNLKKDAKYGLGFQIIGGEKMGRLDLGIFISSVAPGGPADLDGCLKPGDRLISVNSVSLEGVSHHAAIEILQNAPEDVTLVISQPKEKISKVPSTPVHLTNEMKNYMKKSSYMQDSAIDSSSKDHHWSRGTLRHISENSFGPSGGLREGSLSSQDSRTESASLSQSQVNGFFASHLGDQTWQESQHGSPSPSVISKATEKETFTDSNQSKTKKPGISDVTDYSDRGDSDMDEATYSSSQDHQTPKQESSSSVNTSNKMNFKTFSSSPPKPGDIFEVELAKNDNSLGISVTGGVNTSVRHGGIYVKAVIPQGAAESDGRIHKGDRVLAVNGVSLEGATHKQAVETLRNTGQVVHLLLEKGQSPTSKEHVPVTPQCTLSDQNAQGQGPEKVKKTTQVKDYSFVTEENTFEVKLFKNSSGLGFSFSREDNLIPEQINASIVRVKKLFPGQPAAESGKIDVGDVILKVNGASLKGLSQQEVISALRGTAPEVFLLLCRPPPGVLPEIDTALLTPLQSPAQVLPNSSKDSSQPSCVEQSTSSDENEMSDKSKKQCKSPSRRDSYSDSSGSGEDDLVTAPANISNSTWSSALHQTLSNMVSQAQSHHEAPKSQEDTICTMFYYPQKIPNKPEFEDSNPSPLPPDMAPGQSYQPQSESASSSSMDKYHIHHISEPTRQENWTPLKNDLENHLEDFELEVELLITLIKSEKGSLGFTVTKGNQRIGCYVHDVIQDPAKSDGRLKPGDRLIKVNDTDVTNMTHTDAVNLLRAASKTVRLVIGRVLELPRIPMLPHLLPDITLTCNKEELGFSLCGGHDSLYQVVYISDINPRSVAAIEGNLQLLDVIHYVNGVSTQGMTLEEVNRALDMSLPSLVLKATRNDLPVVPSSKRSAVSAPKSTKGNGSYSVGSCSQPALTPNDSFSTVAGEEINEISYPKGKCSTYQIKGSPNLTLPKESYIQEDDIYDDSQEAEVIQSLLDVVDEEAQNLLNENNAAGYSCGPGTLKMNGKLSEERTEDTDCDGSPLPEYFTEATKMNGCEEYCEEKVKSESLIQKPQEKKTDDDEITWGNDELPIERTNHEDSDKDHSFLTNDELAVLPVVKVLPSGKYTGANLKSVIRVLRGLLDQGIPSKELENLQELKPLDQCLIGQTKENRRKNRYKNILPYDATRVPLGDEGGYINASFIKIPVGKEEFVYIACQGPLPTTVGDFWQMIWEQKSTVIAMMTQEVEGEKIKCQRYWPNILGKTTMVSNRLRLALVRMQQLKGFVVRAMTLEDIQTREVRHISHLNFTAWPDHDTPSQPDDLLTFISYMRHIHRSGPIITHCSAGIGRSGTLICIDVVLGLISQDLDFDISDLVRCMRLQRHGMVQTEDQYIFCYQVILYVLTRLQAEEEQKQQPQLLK
# Method in brief: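 Screened first at a single 25 uM in duplicate; compounds passing the threshold (e.g. 30% inhibition) were rerun in concentration series, top 50 uM. Recombinant enzyme, fluorescent substrate, mobility-shift separation, 0.5 h read. Data fitted as inhibition relative to DMSO.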
# [2] = biological target: human Protein Tyrosine Phosphatase Receptor Type B (PTPRB), PTPRB (gene 5787) (UniProt P23467); assay: NVS_ENZ_hPTPRB: NovaScreen (NVS) Enzymatic Assay for human Protein Tyrosine Phosphatase Receptor Type B (PTPRB) (AID 2283211)
# Sequence of human Protein Tyrosine Phosphatase Receptor Type B (PTPRB), PTPRB (gene 5787) (P23467 whole entry, looked up): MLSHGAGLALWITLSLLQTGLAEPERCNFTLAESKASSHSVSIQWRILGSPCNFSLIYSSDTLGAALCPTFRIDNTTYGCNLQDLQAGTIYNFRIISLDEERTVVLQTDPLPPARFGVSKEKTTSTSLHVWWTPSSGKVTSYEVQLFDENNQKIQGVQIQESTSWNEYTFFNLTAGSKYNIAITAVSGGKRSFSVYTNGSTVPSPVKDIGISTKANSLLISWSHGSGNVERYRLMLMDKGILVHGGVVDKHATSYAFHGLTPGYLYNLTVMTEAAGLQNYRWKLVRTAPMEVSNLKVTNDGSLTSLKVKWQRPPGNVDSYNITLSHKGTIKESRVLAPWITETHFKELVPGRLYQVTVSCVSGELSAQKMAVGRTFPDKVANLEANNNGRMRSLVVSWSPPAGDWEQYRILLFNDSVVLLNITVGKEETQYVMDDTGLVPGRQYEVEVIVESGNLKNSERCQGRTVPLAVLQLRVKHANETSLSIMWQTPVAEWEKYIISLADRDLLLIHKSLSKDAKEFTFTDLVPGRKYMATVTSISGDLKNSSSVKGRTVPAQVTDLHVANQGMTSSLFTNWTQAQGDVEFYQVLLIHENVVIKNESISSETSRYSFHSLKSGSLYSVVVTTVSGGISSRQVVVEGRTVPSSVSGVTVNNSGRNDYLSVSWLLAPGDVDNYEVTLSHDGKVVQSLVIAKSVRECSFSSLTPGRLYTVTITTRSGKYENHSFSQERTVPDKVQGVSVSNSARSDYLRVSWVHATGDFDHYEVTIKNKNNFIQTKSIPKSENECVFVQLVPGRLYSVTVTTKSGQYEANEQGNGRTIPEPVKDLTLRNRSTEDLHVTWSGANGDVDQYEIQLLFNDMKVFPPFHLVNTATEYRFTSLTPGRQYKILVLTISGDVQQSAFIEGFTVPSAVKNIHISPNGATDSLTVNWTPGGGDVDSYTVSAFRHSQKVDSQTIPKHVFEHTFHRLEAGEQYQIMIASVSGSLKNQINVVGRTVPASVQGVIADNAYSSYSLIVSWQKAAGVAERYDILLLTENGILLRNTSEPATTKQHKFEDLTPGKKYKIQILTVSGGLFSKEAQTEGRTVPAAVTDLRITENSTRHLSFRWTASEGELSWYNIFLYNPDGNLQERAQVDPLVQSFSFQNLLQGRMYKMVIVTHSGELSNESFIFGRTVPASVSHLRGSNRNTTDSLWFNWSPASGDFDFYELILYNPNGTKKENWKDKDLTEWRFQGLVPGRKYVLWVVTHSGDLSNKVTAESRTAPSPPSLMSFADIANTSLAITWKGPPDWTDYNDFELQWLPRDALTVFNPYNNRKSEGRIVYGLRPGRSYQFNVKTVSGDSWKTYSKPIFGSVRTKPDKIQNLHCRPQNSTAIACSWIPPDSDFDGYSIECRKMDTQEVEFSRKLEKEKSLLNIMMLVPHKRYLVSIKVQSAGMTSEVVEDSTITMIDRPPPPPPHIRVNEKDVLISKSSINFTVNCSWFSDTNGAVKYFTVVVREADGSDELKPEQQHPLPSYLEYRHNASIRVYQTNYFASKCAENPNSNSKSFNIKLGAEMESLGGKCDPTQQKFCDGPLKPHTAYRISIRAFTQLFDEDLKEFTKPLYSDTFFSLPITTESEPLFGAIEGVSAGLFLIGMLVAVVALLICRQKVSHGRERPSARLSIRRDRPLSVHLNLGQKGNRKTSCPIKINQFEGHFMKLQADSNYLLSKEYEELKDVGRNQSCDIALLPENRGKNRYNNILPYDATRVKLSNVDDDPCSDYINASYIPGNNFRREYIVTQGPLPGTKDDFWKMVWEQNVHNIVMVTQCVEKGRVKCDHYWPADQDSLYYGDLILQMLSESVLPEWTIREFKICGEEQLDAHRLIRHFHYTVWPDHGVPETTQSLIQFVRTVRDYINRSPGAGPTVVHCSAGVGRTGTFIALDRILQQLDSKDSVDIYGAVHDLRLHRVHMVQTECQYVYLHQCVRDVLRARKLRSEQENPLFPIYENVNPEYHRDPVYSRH
# Method in brief: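 Recombinant human PTPRB with a fluorescent substrate, product separated by electrophoretic mobility shift; read 1 h after dosing. Primary screen in duplicate at 25 uM; actives then retested in concentration series; loss of signal versus DMSO.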
# [3] = biological target: human Protein Tyrosine Phosphatase Receptor Type C (PTPRC), PTPRC (gene 5788) (UniProt P08575); assay: NVS_ENZ_hPTPRC: NovaScreen (NVS) Enzymatic Assay for human Protein Tyrosine Phosphatase Receptor Type C (PTPRC) (AID 2283212)
# Method in brief: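 Absorbance-based phosphatase activity of human PTPRC protein extracted from yeast was measured 1 h post-dosing. Compounds first tested at 25 uM in duplicate, then those passing threshold in singleton concentration series to 50 uM.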
SMILES,AC50 [1],AC50 [2],outcome [2],AC50 [3]
Nc1c(Cl)cc([N+](=O)[O-])cc1Cl,25 µM (active),,,
CN(C)[C@@H]1C(=O)C(C(N)=O)=C(O)[C@@]2(O)C(=O)C3=C(O)c4c(O)cccc4[C@@](C)(O)[C@H]3[C@H](O)[C@@H]12,2.9 µM (active),29.7 µM (active) and 10.1 µM (active),inactive,11.4 µM (active)
S=C1NCCN1,,,inactive,
